We go through seven compounds from ChEMBL document CHEMBL1961873, “Compounds: GSK PKIS; Assays: Nanosyn kinase panel” (2012).

Experiment [1] concerns the target RAC-alpha serine/threonine-protein kinase (Homo sapiens) (UniProt P31749). The settings on record: at 0.1 µM.
Experiment [2] has the same target. Conditions: at 1 µM.
Experiment [3] deals with RAC-beta serine/threonine-protein kinase (Homo sapiens) (UniProt P31751). Conditions: at 0.1 µM.
Experiment [4] shares this target. Conditions: at 1 µM.
For experiment [5], the target named is RAC-gamma serine/threonine-protein kinase (Homo sapiens) (UniProt Q9Y243). The settings on record: at 0.1 µM.
Sequence of RAC-gamma serine/threonine-protein kinase (Homo sapiens) (Q9Y243 whole entry): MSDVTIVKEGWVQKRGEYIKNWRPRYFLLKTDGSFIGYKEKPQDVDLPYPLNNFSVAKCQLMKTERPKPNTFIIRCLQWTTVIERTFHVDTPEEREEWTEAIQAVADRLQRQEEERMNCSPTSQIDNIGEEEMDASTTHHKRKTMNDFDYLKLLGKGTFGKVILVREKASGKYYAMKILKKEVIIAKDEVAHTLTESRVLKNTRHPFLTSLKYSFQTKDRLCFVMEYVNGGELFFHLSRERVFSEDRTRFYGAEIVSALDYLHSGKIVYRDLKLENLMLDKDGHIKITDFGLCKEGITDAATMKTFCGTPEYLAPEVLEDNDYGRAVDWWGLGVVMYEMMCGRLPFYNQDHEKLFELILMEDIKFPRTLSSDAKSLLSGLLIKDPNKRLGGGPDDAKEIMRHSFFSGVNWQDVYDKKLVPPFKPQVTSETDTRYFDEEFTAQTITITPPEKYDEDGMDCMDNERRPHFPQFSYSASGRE
Experiment [6] shares this target. The settings on record: at 1 µM.
Experiment [7] deals with G protein-coupled receptor kinase 6 (Homo sapiens) (UniProt P43250). The settings on record: at 0.1 µM.
Sequence of G protein-coupled receptor kinase 6 (Homo sapiens) (P43250 whole entry, looked up): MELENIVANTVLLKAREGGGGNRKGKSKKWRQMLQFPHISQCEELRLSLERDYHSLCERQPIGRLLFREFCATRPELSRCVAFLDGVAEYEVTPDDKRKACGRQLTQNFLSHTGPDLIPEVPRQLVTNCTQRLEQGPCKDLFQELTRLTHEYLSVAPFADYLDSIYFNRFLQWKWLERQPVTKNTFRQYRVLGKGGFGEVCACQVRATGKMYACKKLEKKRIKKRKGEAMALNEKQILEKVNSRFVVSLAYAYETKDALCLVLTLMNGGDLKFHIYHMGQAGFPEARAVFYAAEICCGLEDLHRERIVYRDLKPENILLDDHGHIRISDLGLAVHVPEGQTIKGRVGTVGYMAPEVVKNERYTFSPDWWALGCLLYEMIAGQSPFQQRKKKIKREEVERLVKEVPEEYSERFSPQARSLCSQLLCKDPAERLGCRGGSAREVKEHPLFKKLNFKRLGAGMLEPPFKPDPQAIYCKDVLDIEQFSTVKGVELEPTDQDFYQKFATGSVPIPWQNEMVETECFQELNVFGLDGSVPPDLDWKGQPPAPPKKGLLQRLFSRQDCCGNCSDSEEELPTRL
Experiment [8] shares this target. Conditions: at 1 µM.
For experiment [9], the target named is T1, Rhodopsin kinase GRK7 (Homo sapiens) (UniProt Q8WTQ7).
T1 sequence (whole entry): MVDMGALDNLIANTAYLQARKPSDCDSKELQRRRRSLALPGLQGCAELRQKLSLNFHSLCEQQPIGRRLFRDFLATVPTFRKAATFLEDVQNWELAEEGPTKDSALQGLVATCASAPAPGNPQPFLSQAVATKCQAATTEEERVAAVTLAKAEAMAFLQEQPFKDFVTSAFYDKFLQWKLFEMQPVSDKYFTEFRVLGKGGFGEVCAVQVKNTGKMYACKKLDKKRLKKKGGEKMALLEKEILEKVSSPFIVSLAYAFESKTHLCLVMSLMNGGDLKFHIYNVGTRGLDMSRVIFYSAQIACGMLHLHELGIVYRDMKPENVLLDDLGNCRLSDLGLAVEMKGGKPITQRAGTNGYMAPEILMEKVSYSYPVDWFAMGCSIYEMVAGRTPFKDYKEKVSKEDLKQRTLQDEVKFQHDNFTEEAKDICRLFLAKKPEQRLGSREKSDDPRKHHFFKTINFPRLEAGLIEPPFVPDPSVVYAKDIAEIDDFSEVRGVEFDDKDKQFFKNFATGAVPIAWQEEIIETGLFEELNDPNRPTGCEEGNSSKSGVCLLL
The settings on record: at 0.1 µM.

In experiment [10] the target is T1, Rhodopsin kinase GRK7 (Homo sapiens). Conditions: at 1 µM.
For experiment [11], the target named is Serine/threonine-protein kinase MRCK alpha (Homo sapiens) (UniProt Q5VT25). Conditions: at 0.1 µM.
Sequence of Serine/threonine-protein kinase MRCK alpha (Homo sapiens) (Q5VT25 whole entry): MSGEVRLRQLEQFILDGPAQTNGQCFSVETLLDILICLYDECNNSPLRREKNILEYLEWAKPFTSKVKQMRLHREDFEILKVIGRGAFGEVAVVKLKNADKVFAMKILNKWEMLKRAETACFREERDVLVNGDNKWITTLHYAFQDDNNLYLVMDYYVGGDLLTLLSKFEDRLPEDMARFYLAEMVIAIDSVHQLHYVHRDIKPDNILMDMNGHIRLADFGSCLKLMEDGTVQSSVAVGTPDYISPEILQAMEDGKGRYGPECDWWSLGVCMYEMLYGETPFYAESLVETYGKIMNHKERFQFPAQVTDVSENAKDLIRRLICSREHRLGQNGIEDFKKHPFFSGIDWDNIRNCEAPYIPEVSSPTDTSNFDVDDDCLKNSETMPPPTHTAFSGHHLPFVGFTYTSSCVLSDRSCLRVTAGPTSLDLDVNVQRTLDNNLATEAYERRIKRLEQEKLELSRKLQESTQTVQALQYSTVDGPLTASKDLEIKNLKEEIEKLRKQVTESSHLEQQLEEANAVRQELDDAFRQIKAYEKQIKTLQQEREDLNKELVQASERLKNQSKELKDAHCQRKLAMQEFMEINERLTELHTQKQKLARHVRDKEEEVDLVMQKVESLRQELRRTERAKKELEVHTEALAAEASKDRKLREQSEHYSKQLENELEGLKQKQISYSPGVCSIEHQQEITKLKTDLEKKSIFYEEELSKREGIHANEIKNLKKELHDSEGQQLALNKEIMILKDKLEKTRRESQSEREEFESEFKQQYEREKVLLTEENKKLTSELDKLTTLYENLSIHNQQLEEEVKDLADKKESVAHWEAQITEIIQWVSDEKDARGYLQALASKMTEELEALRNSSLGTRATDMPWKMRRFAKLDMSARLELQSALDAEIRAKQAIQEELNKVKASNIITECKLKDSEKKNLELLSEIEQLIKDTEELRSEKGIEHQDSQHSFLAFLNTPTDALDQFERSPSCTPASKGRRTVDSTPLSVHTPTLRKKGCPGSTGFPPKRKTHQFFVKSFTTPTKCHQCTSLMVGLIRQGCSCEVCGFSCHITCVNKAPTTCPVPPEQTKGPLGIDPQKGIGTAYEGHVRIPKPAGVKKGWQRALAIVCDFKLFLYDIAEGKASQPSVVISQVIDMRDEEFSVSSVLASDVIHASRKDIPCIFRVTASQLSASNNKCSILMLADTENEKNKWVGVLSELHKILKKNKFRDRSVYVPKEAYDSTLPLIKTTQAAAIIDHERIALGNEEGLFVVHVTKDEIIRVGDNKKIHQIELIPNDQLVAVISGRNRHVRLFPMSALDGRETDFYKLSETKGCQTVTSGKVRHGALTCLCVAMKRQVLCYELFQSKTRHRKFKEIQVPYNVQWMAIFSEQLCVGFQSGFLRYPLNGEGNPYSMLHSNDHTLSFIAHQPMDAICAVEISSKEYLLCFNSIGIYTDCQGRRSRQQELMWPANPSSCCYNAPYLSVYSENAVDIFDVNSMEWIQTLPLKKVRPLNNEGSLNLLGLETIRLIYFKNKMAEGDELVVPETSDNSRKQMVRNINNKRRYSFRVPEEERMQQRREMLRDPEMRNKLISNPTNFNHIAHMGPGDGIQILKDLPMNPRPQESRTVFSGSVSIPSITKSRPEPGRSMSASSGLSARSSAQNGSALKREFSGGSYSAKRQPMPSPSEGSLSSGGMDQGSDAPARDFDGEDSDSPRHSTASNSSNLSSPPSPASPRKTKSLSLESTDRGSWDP
The target is the same in experiment [12]. The settings on record: at 1 µM.
The target in experiment [13] is Serine/threonine-protein kinase MRCK beta (Homo sapiens) (UniProt Q9Y5S2). The settings on record: at 0.1 µM.
Experiment [14] shares this target. The settings on record: at 1 µM.
In experiment [15] the target is Ribosomal protein S6 kinase alpha-5 (Homo sapiens) (UniProt O75582). Conditions: at 0.1 µM.
Sequence of Ribosomal protein S6 kinase alpha-5 (Homo sapiens) (O75582 whole entry, looked up): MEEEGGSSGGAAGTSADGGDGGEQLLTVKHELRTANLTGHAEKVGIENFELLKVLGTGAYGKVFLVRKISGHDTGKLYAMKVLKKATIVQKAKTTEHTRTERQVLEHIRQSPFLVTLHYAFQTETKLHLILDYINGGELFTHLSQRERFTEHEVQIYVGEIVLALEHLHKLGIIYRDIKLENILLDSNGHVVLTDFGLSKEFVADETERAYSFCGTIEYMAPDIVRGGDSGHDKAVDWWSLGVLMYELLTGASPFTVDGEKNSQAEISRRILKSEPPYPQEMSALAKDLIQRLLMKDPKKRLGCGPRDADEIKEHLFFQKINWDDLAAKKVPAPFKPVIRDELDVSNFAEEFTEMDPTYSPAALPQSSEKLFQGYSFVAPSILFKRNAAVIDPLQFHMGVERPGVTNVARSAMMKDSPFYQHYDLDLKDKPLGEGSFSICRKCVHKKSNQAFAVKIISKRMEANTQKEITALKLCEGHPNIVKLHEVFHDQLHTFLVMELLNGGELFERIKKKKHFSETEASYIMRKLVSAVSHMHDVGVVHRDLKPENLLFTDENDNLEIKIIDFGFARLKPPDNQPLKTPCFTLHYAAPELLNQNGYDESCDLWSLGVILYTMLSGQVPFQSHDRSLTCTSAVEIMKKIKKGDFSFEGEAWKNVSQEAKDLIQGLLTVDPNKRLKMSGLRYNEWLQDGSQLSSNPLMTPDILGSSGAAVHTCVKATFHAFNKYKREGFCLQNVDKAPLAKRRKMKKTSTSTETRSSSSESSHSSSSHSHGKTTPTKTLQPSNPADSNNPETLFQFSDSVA
The target is the same in experiment [16]. The settings on record: at 1 µM.
In experiment [17] the target is Ribosomal protein S6 kinase alpha-4 (Homo sapiens) (UniProt O75676). The settings on record: at 0.1 µM.
Experiment [18] shares this target. Conditions: at 1 µM.
For experiment [19], the target named is Ribosomal protein S6 kinase beta-1 (Homo sapiens) (UniProt P23443). The settings on record: at 0.1 µM.
Sequence of Ribosomal protein S6 kinase beta-1 (Homo sapiens) (P23443 whole entry, looked up): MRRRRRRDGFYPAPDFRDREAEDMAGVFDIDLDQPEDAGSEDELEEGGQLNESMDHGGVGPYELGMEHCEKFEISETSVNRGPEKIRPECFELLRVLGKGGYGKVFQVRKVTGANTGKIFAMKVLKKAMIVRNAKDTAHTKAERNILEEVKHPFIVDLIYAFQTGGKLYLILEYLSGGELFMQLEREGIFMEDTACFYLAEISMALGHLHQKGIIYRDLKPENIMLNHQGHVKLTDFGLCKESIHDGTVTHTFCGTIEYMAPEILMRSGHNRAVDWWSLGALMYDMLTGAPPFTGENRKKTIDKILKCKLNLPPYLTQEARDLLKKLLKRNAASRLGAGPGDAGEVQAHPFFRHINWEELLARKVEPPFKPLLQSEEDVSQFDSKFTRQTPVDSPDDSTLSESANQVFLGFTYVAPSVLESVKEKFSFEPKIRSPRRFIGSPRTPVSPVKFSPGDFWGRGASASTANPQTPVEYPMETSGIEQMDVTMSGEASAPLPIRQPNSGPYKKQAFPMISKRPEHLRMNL
For experiment [20] the target is unchanged. Conditions: at 1 µM.

One may read the inhibition as the drop in the measured response relative to a control, in per cent.

Sequence of RAC-beta serine/threonine-protein kinase (Homo sapiens) (P31751 whole entry): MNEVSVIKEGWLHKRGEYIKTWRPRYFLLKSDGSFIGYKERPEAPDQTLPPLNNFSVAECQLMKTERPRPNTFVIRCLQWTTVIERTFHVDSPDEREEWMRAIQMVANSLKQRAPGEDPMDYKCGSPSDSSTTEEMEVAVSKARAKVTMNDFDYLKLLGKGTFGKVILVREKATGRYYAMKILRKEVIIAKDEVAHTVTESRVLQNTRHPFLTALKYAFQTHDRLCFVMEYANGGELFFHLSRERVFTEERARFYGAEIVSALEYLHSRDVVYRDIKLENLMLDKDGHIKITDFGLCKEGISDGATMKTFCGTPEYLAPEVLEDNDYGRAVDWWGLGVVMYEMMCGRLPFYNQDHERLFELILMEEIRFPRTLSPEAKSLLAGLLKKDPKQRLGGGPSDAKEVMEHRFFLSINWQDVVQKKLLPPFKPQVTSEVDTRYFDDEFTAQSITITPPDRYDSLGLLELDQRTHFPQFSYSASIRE
Sequence of RAC-alpha serine/threonine-protein kinase (Homo sapiens) (P31749 whole entry): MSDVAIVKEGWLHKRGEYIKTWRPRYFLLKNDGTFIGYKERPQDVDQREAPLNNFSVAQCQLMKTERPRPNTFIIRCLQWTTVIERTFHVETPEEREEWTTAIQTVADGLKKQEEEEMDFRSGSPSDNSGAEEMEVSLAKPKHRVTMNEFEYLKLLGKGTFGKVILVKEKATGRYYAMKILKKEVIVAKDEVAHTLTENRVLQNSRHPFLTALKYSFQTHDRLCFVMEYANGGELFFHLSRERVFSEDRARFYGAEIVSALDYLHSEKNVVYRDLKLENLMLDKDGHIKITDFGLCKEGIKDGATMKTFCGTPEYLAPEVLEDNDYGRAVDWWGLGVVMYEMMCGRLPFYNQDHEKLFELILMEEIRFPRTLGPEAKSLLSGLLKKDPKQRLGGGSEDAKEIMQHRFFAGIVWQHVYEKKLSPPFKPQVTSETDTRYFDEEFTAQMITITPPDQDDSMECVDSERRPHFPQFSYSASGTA

Consider `Nc1ncnc2occ(-c3ccc(NC(=O)Nc4cc(C(F)(F)F)cc(C(F)(F)F)c4)cc3)c12`, for which the inhibition in [1] was -0.23%; in experiment [2] it was 0.58%; in [3], 1.95%; in experiment [4], 2.09%; in experiment [5], 1.26%; in [6], 1.13%. Also, the inhibition is -2.78% in experiment [7]; -6.02% in [8]; -0.71% in [9]; -8.6% in [10]; -0.38% in [11]; -1.97% in experiment [12]. Also, the inhibition in [13] is 0.11%; in experiment [14] it was 1.52%; in experiment [15], 3.6%; in experiment [16], 25.2%; in [17], -0.06%; in [18], 20.1%. For the same compound, the inhibition in experiment [19] turned out to be 17%; in experiment [20] it was 65.8%.

In the case of `COc1ccc(COc2ccc(Cc3cnc(N)nc3N)cc2OC)cc1`, the inhibition in [1] is 0.82%; in experiment [2] it was -0.15%; in experiment [3] it was 0.33%; in experiment [4], -0.17%; in experiment [5], 0.61%; in experiment [6], 0.93%. For the same compound, the inhibition in experiment [7] is -3%; in experiment [8] it was -5.27%; in [9], 11%; in experiment [10] it was -7.03%; in experiment [11] it was 1.99%; in experiment [12], -0.63%. For the same compound, the inhibition in [13] is 3.11%; in experiment [14], 3.93%; in experiment [15], 8.75%; in [16], 5.97%; in [17] it was 1.99%; in [18] it was 1.84%. In addition, the inhibition in experiment [19] turned out to be 1.54%; in [20], 0.73%.

Turning to `COc1cc2c(cc1Nc1nc(N3CCc4ccccc43)c3cc[nH]c3n1)N(C(=O)CN(C)C)CC2`, the inhibition was determined as 1.38% in [1]; 1.39% in [2]; 0.6% in [3]; 1.42% in experiment [4]; 1.23% in experiment [5]; 1.23% in [6]. Besides, the inhibition was 1.54% in [7]; -3.01% in experiment [8]; -0.63% in [9]; -6.08% in experiment [10]; 1% in [11]; -1.14% in experiment [12]. In addition, the inhibition in experiment [13] was 0.86%; in experiment [14], 1.27%; in experiment [15], 4.25%; in experiment [16], 4.71%; in [17], 0.65%; in experiment [18], 1.75%. Besides, the figures for the inhibition in [19] and in experiment [20] were 1.59% and 0.46%, respectively.

Turning to `CCCN1CCC(Oc2cc(Nc3nc(Nc4cccc(F)c4C(N)=O)c4cc[nH]c4n3)c(OC)cc2Cl)CC1`, the inhibition was found to be 0.07% in [1]; 1.83% in experiment [2]; 1.14% in [3]; 2.04% in experiment [4]; 1.42% in experiment [5]; 1.06% in [6]. Besides, the inhibition in [7] was 1.2%; in experiment [8] it was 1.87%; in [9], 3.39%; in experiment [10], 7.39%; in experiment [11] it was 0.81%; in experiment [12], -1.24%. Further, the inhibition in experiment [13] was found to be 1.36%; in experiment [14], 2.2%; in experiment [15], 1.01%; in experiment [16], 3.87%; in experiment [17], 1.03%; in [18], 1.99%. The inhibition in experiment [19] is -0.03%; in experiment [20] it was 1.36%.

Regarding `CCn1c(-c2nonc2N)nc2cnc(Oc3cccc(NC(=O)c4ccc(OCCN5CCOCC5)cc4)c3)cc21`, the inhibition in [1] is 1.6%; in [2] it was 7.87%; in [3] it was 2.69%; in [4], 7.74%; in [5] it was 2.01%; in experiment [6] it was 7.9%. The inhibition in [7] amounted to 6.32%; in experiment [8] it was 9.42%; in [9], 1.38%; in [10], 9.5%; in [11], 6.6%; in experiment [12] it was 42.3%. Further, the inhibition in experiment [13] was determined as 17.8%; in [14], 59%; in experiment [15], 66.8%; in [16], 78.1%; in experiment [17], 56.7%; in experiment [18], 76.7%. In addition, the inhibition is 84.6% in experiment [19] and 93% in experiment [20].

For the compound `COc1ccc(-c2nn3ncccc3c2-c2ccnc(Nc3ccc(Cl)c(C(F)(F)F)c3)n2)cc1`, the inhibition was 0.26% in [1]; 0.27% in experiment [2]; 1.16% in experiment [3]; 0.96% in experiment [4]; 3.64% in experiment [5]; -0.03% in experiment [6]. Moreover, the inhibition in experiment [7] is 6.26%; in experiment [8], 9.79%; in [9], 4.07%; in experiment [10], 8.67%; in [11], -0.16%; in experiment [12], 3.43%. Also, the inhibition was -1.37% in experiment [13]; 0.06% in experiment [14]; 1.49% in [15]; 1.69% in experiment [16]; 0.22% in experiment [17]; 2.02% in experiment [18]. Further, the figures for the inhibition in experiment [19] and in experiment [20] were 0.17% and 2.22%, respectively.

As for `COc1ccc2cc(-c3c(-c4ccncc4)nc(-c4ccc([S+](C)[O-])cc4)n3C)ccc2c1` (stereo not given), the inhibition in experiment [1] is 1%; in [2], 0.09%; in experiment [3], 1.34%; in [4], 1.69%; in experiment [5], 1.23%; in experiment [6], 0.72%. In addition, the inhibition is -3.74% in [7]; -0.39% in [8]; 2.62% in experiment [9]; 2.42% in experiment [10]; 0.19% in experiment [11]; 1.36% in experiment [12]. Besides, the inhibition in experiment [13] came to 0.92%; in experiment [14] it was 1.62%; in experiment [15], 3.04%; in [16] it was 1.94%; in experiment [17], 1.31%; in experiment [18] it was 4.13%. For the same compound, the figures for the inhibition in experiment [19] and in [20] were 2.56% and 2.88%, respectively.
